# Measurements from PubChem BioAssay (NCI).
# About 79,000 compounds went through this panel and 15% of them were active in at least one assay; those are over-represented in the sample as a whole. Values without a mark were called inactive. The source made the active and inactive calls. Rule as the data show it: active = growth inhibition above about 70%; inactive = the rest.
# Assays:
# [1] = NCI Yeast Anticancer Drug Screen. Data for the rad50 strain (AID 155);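 also: 0% = growth of vehicle-only cultures of the same strain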; conditions: S. cerevisiae rad50 strain growth inhibition; at 50.0 µM; stronger effect = higher value
# Outline: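 Readout: growth inhibition relative to vehicle-treated cultures. Compound exposure was carried out in a genetically defined yeast strain deficient in DNA damage repair.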
# [2] = NCI Yeast Anticancer Drug Screen. Data for the mec2-1 strain (AID 157); conditions: S. cerevisiae mec2-1 strain, at 50.0 µM, stronger effect = higher value
# Outline: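 Compounds were applied to mec2-1 yeast cells. Their growth was then compared with that of vehicle-treated cultures to give growth inhibition.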
# [3] = NCI Yeast Anticancer Drug Screen. Data for the sgs1 mgt1 strain (AID 161);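 also: 0% = growth of cultures given vehicle only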; conditions: S. cerevisiae sgs1 mgt1 strain, at 50.0 µM, stronger effect = higher value
# Outline: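 This yeast growth screen uses a strain with defined DNA-repair lesions; compound-treated growth is compared with vehicle-treated growth.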
# [4] = NCI Yeast Anticancer Drug Screen. Data for the cln2 rad14 strain (AID 165);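 also: 0% = growth equal to vehicle treated cultures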; conditions: S. cerevisiae cln2 rad14 strain, at 50.0 µM, stronger effect = higher value
# Outline: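 Strain: cln2 rad14 yeast, altered in cell cycle control and DNA damage repair. Read-out: growth inhibition vs vehicle.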
# [5] = NCI Yeast Anticancer Drug Screen. Data for the bub3 strain (AID 167); conditions: S. cerevisiae bub3 mutant strain, at 50.0 µM, stronger effect = higher value
# Outline: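 Readout: yeast growth inhibition, expressed relative to vehicle-only wells. The test organism is a mutant strain from a panel with lesions in DNA repair or checkpoint genes.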
# [6] = NCI Yeast Anticancer Drug Screen. Data for the mlh1 rad18 strain (AID 175); conditions: S. cerevisiae mlh1 rad18 strain growth inhibition; at 50.0 µM; stronger effect = higher value
# Outline: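 A repair-deficient yeast strain is exposed to test compound, and growth is scored relative to vehicle-treated controls.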
SMILES,growth inhibition [1],growth inhibition [2],growth inhibition [3],growth inhibition [4],growth inhibition [5],growth inhibition [6]
CC(=O)N=C1N(/C=C2\C(=O)Oc3ccccc3C2=O)C(=O)/C(=C/c2ccc(NC(C)=O)cc2)N1C,-32.8%,-26.3%,34.2%,7.7%,-31.1%,-12.3%
O=C1c2ccccc2OCC1/C=N/O (stereo unspecified),1.9%,-24.1%,-26.4%,32.2%,-34.1%,-10.8%
COc1ccc2cc1Oc1ccc(cc1)CC1c3cc(c(OC)cc3CCN1C)Oc1c3c(cc4c1C(C2)N(C)CC4)OCO3 (stereo unspecified),1.6%,-14.3%,-15.7%,4.65%,1.1%,3.45%
CCCCN(CCO)CC(O)Cn1cnc2c(N)ncnc21 (stereo unspecified),17.4%,13.9%,8.85%,0.7%,-5.65%,21.3%
Cc1cccc(C)c1NC(=O)C(=O)/C(=C(\N)c1ccccc1)c1ccccc1,-14.3%,-9.5%,-15.2%,29.8%,10.2%,-9.15%
S=C(N/N=C/c1ccc(Cl)cc1Cl)NC1CCc2ccccc21 (stereo unspecified),-12.3%,20.5%,-9.7%,-33.8%,-7.95%,-9.25%
COc1ccc(C2ON(c3ccccc3)CC=C2C)cc1 (stereo unspecified),36%,-3.2%,5.55%,13.1%,19.4%,13.1%
O=C(CN1C(=O)c2ccccc2C1=O)Oc1ccccc1,1.8%,-7.4%,1.1%,-9.05%,16.4%,-5.45%
COc1cc2c3c(c1)[nH]c(=S)n3C(=O)C(c1ccccc1)S2 (stereo unspecified),-32.5%,5.8%,-3.5%,40.6%,10.1%,-27.8%
O=C1CCC(=O)N1CCc1cccc2ccccc12,5.45%,-1.1%,30.4%,5.4%,2.4%,-9.35%
[N-]=[N+]=NCC(O)Cn1cnc2c(NC(=O)c3ccccc3)ncnc21 (stereo unspecified),-14.7%,-0.15%,0.85%,-16.1%,8.6%,7.2%
O=c1[nH]cc(C2OCC(O)C(O)C2O)c(=O)[nH]1 (stereo unspecified),1.45%,-14.4%,0.5%,1.95%,-19.1%,-32.5%
Cc1ccnc(Nc2nnc(Nc3cc(C)ccn3)c3ccccc23)c1,-20.8%,-12.6%,-5.85%,-22%,-3.8%,-4.45%
N#CC(C(=O)O)C(c1cccc2ccccc12)c1cccc2ccc3ccccc3c12 (stereo unspecified),51%,-2.3%,27.1%,-4.35%,7.05%,13.8%
Cc1ccc(SC(F)(F)C(F)C(F)(F)F)cc1 (stereo unspecified),-4.65%,-3.6%,-7.75%,9.45%,7.9%,-1.1%
COc1ccc(/C=C/C(=O)c2ccc(Cl)s2)cc1,-18.2%,-4.75%,-5.8%,-34.3%,20.4%,-4.5%
CC(C)C1CCC2(C)C(CCC3C4(C)CCCC32OC4)C1 (stereo unspecified),-20.5%,1.35%,0.75%,-25.1%,48%,11.4%
CCOc1ccccc1C(=O)Nc1cc(Cl)ccc1Cl,6.8%,-18.1%,-7.45%,-4.8%,-15.1%,2.85%
C[C@]12CC[C@@H]3c4ccc(OCCCO)c([N+](=O)[O-])c4CC[C@H]3[C@@H]1CCC2=O,16.3%,6.8%,17.7%,12.4%,-0.5%,16%
COc1cc(/C=C2/Cc3ccccc3C2=O)ccc1O,47%,24.1%,20.4%,22.9%,26.7%,26.6%
Nc1ccccc1OCOCOc1ccccc1N,-11.7%,-17.8%,-7%,-11.4%,-6.3%,-10.3%

SMILES,growth inhibition [1],growth inhibition [2],growth inhibition [3],growth inhibition [4],growth inhibition [5],growth inhibition [6]
Cc1ccc(CCCC(=O)O)c2ccc3ccccc3c12,4.15%,2.4%,8.6%,-9.4%,4.3%,3.55%
NC(N)=NC(N)=Nc1ccccc1Br,-20.9%,-19.5%,-4.4%,-26.1%,7.05%,-3.85%
CC(C#N)(CCl)OS(=O)(=O)CCCl (stereo unspecified),37.4%,21.4%,6.4%,16.9%,48.7%,25.4%
CCOC(=O)Cc1csc(NC(NC(=O)OCC)(C(=O)OCC)C(F)(F)F)n1 (stereo unspecified),2.4%,-0.3%,-17.9%,-4.2%,-12.3%,-6.25%
CC[N+](C)(CC)CC[N+]1(C)CCCCCCC1,12.9%,5.45%,5.8%,-40.6%,10.4%,15.6%
CC(C)c1ccc(C(=O)OCCBr)cc1,18.7%,-11.4%,16.2%,-3.1%,1.7%,1.25%
NC(=O)C1=CNCCC1,-1.15%,-6.05%,-6.35%,12.3%,10.7%,14.7%
O=C1CSC=C(c2ccccc2)O1,4.45%,4.4%,-4.7%,-40.8%,-0.5%,-19.4%
CN1c2ccccc2C(=O)NC12CCN(CC1COc3ccccc3O1)CC2 (stereo unspecified),58.1%,71.4% (active),82.4% (active),62.9%,66.5%,66%
COc1ccc(NC2=CC(=O)C(=O)c3ccccc32)nn1,-4%,4.8%,-19.8%,-34.8%,-1.65%,-16%
CCCCCCCCCCCCC/C=C/CC(CC(=O)Nc1ccc(-n2c(=O)cc(C)n2C)cc1)C(=O)O (stereo unspecified),3.75%,-24.1%,13.1%,21.2%,20.6%,5.65%
O=c1nc(-c2ccccc2)cc(Cc2ccc3ccccc3n2)[nH]1,30.1%,25.8%,26.1%,-29.8%,47%,28.9%
CC(C)OC(=O)CC#N,-4.55%,-9.55%,-7.7%,-28.7%,0.6%,14.8%
COc1cc2c(cc1O)CCN[C@@]21CS[C@H]2c3c(OC(C)=O)c(C)c4c(c3C(COC1=O)N1C2C2NC(Cc3cc(C)c(OC)c(O)c32)[C@@H]1O)OCO4 (stereo partly specified),91.5% (active),94% (active),93.7% (active),91.5% (active),92.2% (active),91.2% (active)
COc1cc(NS(=O)(=O)c2ccc(C)cc2)c2c(c1N)C(=O)c1ccccc1C2=O,-3.4%,-8.15%,-4.1%,5.35%,5.55%,-1.05%
COC(=O)C1(C)CCCC2(C)C3=CC(O)C4(C(C)C)OC4C3(O)CCC12 (stereo unspecified),-9.4%,-41.6%,-8.15%,5.65%,-21.9%,-8.2%
CC(=O)[C@H]1CC[C@@H]2[C@]1(C)CC=C1[C@]23C=C[C@]2(C[C@@H](O)CC[C@]12C)C(C(=O)O)C3C(=O)O (stereo partly specified),2.35%,-18%,-39.7%,4.2%,-13.1%,7.25%
CCCCCCNC(C)=O,13.6%,5.7%,11.9%,5.7%,-5.5%,-0.55%
CCCC#CCN(C(C)C)C(C)C,-12.4%,1.65%,-6.35%,29.2%,-5.25%,-7.85%
COc1ccc2nc3cc(Cl)ccc3c(Sc3ccc(NC(C)=O)cc3)c2c1,22.1%,-5%,-2.5%,11.3%,11.3%,9.1%
